ALR H2O2 inh: human ALR oxidase inhibition via reduced H2O2; 3.8% of 290,000 active; P55789; purified ALR, DTT oxidation, H2O2 HRP-luminol luminescence; inhibition, % (no concentration beside the values);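 active = mean replicate inhibition above about 79%, with every replicate also reaching it, limit read from the data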
A1 inh: inhibitors of the anti-apoptotic protein A1, read as caspase activation; MEF A1-2A-BIM cells, Caspase-Glo 3/7 luminescence, 3 h; percent of clofoctol response, vehicle zero; caspase activation, % (no concentration beside the values); AID 2462; 0.066% of 330,000 active;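 active = over half of replicate activation scores above 10%, or exactly half above 10 with the replicate mean above 10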
AHR act: activators of human aryl hydrocarbon receptor. 2.5% of 320,000 active. P35869. AID 2796. AHR-responsive luciferase reporter cells, luminescence. activation, % at 5 µM; in the data active = activation above about 47%
Target sequence (P35869 whole entry, looked up): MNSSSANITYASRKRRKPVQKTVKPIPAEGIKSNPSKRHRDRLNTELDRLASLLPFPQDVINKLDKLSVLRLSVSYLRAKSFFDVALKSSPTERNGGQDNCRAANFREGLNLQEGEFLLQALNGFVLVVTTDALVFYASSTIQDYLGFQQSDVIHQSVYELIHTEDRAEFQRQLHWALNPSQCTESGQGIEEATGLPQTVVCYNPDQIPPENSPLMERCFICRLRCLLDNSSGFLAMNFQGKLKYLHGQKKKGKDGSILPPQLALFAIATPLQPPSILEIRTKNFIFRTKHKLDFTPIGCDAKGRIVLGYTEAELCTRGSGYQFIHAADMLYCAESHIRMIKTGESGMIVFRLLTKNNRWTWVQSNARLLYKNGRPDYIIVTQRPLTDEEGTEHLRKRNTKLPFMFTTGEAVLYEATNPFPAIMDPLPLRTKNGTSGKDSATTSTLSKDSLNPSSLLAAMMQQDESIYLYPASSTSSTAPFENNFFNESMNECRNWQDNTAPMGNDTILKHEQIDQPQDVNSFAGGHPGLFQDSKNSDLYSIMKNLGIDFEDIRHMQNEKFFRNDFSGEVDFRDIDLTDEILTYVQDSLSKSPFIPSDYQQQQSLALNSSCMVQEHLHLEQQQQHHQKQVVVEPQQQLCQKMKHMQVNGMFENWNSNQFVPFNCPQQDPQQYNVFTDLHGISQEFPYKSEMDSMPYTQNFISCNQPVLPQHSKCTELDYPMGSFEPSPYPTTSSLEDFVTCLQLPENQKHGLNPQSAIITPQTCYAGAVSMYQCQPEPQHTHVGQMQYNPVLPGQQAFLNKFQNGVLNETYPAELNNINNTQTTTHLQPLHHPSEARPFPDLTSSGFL
Efflux pump mplx: inhibitors of Candida antifungal efflux pumps expressed in yeast; S. cerevisiae Candida pump triplex, Nile Red efflux; inhibition, % at 10 µM; 0.44% of 330,000 active;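 active = plate passing quality check with inhibition over a set limit, or well fluorescence over plate mean plus 4 SD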;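 note: Nile Red retained in pooled yeast measured as flow cytometry median fluorescence; higher means more Nile Red kept so more efflux inhibition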
Mot1-301 SUMO: blocks SUMOylation pathway, rescuing yeast Mot1-301 growth; growth rescue, % at 18.8 µM; S. cerevisiae Mot1-301 growth rescue, ATP luminescence, 38.5C; percent above DMSO median, 100 means doubled; 1% of 320,000 active;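 active = every valid replicate shows activation above 250% relative to neutral control wells; inactive = the rest, any valid replicate at or below 250%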
VLA-4 inh: inhibition in a human VLA-4 binding assay. P13612. VLA-4 expressing cells, ligand binding flow cytometry. inhibition, % (about 7 µM as worked out from the volumes in the protocol). 0.2% of 330,000 active. AID 2557; in the data active = inhibition above about 50%
Large screens that a line does not name were inactive. Rows were chosen to be rich in hits. Some 7.2% of all compounds tested hit in one or more screens of this group.

Cc1ccc(=O)n(-c2ccccc2)c1	none
CCCc1cc(=O)oc2c3c(cc(OCC(=O)NCCCn4ccnc4)c12)OC(C)(C)CC3	Mot1-301 SUMO 412
O=C(COc1nsnc1N1CCOCC1)Nc1ccc(Cl)cc1	none (no result: ALR H2O2 inh)
O=C(Nc1ccnn1C1CCN(C(=O)c2ccc(F)cc2)CC1)C1CCOC1 (centres undefined)	none
O=C(CSc1nncc2ccccc12)Nc1ccc(C(=O)O)cc1	ALR H2O2 inh 100
O=C(Nc1ccc(Br)cc1)c1cccn1-c1ncc(C(F)(F)F)cc1Cl	AHR act 62.3
CCn1nccc1C(=O)Nc1ccc(C)c(C)c1	none (no result: AHR act)
COc1ccc(OCc2nnc(SCC(=O)Nc3ccccc3F)o2)cc1	none
Cc1ccc(NC(=O)C(=O)NCCCN2CCCC2=O)cc1	Mot1-301 SUMO 433.1
O=C(O)Cc1sc(-c2ccccc2Cl)nc1-c1ccccc1	ALR H2O2 inh 98.9
Cc1ccc(N(C(C)C(=O)Nc2ccc(S(=O)(=O)N3CCOCC3)cc2)S(C)(=O)=O)cc1C (centres undefined)	Mot1-301 SUMO 286
CC1CN(CCCCN2C(=O)c3ccccc3C2=O)CC(C)O1 (centres undefined)	none (no result: ALR H2O2 inh, Mot1-301 SUMO)
COc1cc(/C=N/NC(=O)c2cccs2)ccc1O	ALR H2O2 inh 99
Cc1cc(C)c(-c2cc(NC(=O)CSc3n[nH]c(N)n3)n(-c3ccccc3)n2)cc1C	AHR act 56.2
C/C(=N\Nc1cccc(Cl)c1)c1ccc(-n2ccnc2)cc1	none (no result: ALR H2O2 inh)
CCCCn1c(CCC(=O)O)ccc1-c1cccs1	ALR H2O2 inh 93.4
O=S(=O)(Cc1ccccc1)N=Nc1c(O)[nH]c2ccc(Br)cc12	none
COc1cc(NC(=O)c2cccc3c2C(=O)N(C2CCCCC2)C3)cc(OC)c1OC	none
CC(C)CC(=O)c1c[nH]c(C(=O)NCCCn2ccnc2)c1	none
O=C(COC(=O)c1cc(S(=O)(=O)N2CCCC2)ccc1O)Nc1ccccc1Br	none
Cc1cccc(-c2nnc(NC(=O)c3cccs3)s2)c1	AHR act 47.8
FCCCOc1ccc(-c2ccnc(-c3ccccc3)n2)cc1	AHR act 51.7
Cc1cc(C)n(-c2nnc(NC34CC5CC(CC(C5)C3)C4)nn2)n1	none (no result: ALR H2O2 inh)
COc1ccc(/C=N/NC(=O)c2ccc(CSc3nc(C)cc(C)n3)cc2)cc1O	ALR H2O2 inh 77.4
CCC(=O)OC1(C)C(=O)C2=COC(c3ccc(OC)cc3)=CC2=C(Br)C1=O (centres undefined)	none
CCCCCCN1C=CC(=C/C=C(\C#N)C(=O)OCC)C=C1	none
CCCCOc1ccccc1NC(=O)CC1Nc2ccccc2NC1=O (centres undefined)	none
CC(=O)Nc1ccc(C=NNC(=O)c2ccc(NS(=O)(=O)c3cccs3)cc2)cc1	none
Cc1cc(F)ccc1NCc1cc2c(cc1[N+](=O)[O-])OCO2	none
COc1cc(/C=N/NC(=O)NC23CC4CC(CC(C4)C2)C3)ccc1O	ALR H2O2 inh 95
COc1ccc(N(Cc2cc3ccc(C)cc3[nH]c2=O)C(=O)C2CCCO2)cc1 (centres undefined)	none
COc1ccc(Cc2c(O)nc(SCC(=O)c3ccc(OC)cc3)[nH]c2=O)cc1	ALR H2O2 inh 98.2
COc1ccc(CNc2ncc(-c3ccc(F)cc3)n2C)c2ccccc12	AHR act 61
COc1ccc(Br)cc1C(=O)O	none
Cc1csc(C(=O)NN)c1N(C)C	none
COc1cc(Cl)cc(/C=C/c2ccc3cccc(O)c3n2)c1OC	none
CCn1cc(CN2CCC(n3nccc3NC(=O)c3cccc(F)c3)CC2)c(C)n1	none
c1ccc2c(CN3CCSCC3)cccc2c1	none
COc1ccc(C(=O)NC(=S)NCc2cccnc2)cc1[N+](=O)[O-]	AHR act 76
CCCCNC(=O)CS(=O)Cc1nc(-c2ccc(C)cc2)oc1C (centres undefined)	ALR H2O2 inh 98.7
CS(=O)(=O)c1ccc(Oc2ccc(-c3nnco3)cc2)c([N+](=O)[O-])c1	none (no result: ALR H2O2 inh)
Cc1ccc(N2C(=O)c3ccccc3C2C(=O)c2ccc(O)cc2O)cc1 (centres undefined)	AHR act 59.1

Screens: PubChem BioAssay, several laboratories
